compound: Cc1cnc(Nc2ccc(OCCN3CCCC3)cc2)nc1Nc1cccc(S(=O)(=O)NC(C)(C)C)c1 [Fedratinib]; test: percent of DMSO control binding (KINOMEscan); higher = weaker binding / less inhibition; extreme values may be limits of the assay; conditions: concentration: 100 nM

UniProt P11802, sequence (P11802 whole entry, looked up): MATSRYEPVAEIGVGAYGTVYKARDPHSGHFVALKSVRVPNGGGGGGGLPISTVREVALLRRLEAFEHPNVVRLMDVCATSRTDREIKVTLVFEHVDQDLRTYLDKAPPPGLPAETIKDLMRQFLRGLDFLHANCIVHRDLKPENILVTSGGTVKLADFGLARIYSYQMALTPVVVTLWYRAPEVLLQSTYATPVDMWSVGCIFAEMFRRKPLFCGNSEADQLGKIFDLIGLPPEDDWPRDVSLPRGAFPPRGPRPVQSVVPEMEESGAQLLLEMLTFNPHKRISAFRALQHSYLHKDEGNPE
UniProt Q9H2X6, sequence (Q9H2X6 whole entry, looked up): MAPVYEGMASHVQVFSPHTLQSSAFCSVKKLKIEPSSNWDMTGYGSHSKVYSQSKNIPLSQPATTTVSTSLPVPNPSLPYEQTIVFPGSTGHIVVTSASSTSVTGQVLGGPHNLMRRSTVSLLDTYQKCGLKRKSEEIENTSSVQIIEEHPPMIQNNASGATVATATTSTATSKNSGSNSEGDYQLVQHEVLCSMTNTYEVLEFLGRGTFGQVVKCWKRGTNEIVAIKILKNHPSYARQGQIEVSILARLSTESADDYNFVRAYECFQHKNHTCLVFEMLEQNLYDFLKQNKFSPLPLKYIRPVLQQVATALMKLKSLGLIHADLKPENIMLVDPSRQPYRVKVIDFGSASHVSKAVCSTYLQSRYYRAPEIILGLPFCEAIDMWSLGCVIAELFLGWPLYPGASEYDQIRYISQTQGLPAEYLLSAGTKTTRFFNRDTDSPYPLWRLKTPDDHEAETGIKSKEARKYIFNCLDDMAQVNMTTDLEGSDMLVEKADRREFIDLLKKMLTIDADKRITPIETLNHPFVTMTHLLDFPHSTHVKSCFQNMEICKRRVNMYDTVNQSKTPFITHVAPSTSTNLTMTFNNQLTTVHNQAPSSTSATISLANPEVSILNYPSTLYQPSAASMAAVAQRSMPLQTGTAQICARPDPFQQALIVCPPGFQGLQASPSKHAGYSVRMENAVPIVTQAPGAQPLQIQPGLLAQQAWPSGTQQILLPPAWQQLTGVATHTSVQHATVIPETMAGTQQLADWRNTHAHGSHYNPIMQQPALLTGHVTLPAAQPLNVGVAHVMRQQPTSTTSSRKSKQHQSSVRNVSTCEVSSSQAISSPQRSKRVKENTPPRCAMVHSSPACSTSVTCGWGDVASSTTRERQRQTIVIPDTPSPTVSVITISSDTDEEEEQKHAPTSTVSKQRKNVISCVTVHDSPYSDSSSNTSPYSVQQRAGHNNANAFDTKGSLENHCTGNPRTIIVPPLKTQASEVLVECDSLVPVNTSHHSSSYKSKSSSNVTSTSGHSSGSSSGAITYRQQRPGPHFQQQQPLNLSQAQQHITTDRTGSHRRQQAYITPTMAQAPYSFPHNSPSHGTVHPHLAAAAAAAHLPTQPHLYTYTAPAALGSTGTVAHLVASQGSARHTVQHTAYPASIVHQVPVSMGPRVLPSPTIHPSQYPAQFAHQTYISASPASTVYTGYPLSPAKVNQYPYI
UniProt Q14164, sequence (Q14164 whole entry): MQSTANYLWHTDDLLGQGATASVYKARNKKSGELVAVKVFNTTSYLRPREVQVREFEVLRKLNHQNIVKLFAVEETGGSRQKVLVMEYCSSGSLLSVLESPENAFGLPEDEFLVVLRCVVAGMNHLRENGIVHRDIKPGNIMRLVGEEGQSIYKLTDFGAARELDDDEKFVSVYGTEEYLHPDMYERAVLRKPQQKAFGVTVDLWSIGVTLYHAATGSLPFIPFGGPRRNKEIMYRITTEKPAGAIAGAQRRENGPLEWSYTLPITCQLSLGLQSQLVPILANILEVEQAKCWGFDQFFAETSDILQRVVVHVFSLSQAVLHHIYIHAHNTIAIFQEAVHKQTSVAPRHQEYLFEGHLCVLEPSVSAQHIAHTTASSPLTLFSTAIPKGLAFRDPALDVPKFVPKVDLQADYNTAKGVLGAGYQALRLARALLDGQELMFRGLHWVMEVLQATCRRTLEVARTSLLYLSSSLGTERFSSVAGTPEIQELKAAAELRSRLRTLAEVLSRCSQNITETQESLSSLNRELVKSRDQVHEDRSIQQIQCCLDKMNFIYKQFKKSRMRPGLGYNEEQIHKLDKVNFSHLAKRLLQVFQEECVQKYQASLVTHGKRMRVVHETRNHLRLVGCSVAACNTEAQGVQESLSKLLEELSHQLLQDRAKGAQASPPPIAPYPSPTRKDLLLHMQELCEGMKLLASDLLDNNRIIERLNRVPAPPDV
UniProt Q9UM73, sequence (Q9UM73 whole entry L1196M, looked up): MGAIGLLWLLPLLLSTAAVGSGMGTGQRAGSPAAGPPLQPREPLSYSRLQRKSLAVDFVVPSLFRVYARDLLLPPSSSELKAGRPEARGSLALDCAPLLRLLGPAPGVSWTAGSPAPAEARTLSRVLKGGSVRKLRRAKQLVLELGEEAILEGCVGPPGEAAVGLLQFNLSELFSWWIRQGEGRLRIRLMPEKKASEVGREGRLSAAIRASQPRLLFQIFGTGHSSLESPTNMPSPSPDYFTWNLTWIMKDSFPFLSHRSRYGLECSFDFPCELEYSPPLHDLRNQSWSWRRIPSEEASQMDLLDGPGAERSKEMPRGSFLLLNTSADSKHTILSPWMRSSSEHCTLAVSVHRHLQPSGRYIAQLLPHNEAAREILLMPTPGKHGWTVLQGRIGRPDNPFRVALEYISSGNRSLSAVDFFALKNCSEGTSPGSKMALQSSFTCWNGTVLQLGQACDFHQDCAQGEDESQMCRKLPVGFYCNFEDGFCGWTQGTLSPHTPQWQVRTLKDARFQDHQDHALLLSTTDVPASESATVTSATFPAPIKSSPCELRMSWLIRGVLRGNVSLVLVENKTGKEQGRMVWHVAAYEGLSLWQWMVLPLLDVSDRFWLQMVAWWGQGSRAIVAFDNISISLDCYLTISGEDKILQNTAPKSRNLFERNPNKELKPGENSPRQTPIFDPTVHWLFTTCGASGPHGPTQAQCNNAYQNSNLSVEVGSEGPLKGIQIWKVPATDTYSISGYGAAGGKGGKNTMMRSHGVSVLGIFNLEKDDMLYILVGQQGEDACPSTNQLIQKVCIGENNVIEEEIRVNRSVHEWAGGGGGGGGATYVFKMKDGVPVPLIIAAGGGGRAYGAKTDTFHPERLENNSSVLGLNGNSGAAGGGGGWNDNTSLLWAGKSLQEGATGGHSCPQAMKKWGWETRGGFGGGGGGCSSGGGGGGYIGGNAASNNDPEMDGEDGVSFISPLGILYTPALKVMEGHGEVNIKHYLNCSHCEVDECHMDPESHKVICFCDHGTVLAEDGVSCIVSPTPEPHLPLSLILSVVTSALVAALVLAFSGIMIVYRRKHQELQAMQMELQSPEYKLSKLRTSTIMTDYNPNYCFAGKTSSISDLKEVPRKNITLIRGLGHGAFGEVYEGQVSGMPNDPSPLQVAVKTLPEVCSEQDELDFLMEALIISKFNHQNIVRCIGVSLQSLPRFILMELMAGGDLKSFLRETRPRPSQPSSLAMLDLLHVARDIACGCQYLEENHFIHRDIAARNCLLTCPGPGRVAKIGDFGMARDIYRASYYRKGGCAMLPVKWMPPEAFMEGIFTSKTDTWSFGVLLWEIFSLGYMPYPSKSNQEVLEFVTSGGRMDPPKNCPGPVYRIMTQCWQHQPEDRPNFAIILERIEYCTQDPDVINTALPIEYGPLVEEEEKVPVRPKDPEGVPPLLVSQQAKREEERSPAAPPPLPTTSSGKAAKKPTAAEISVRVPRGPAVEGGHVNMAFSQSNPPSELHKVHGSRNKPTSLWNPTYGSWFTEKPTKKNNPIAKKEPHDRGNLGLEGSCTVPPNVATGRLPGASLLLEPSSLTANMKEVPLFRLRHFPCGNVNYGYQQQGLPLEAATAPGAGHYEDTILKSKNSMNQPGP
UniProt P29597, sequence (P29597 whole entry, looked up): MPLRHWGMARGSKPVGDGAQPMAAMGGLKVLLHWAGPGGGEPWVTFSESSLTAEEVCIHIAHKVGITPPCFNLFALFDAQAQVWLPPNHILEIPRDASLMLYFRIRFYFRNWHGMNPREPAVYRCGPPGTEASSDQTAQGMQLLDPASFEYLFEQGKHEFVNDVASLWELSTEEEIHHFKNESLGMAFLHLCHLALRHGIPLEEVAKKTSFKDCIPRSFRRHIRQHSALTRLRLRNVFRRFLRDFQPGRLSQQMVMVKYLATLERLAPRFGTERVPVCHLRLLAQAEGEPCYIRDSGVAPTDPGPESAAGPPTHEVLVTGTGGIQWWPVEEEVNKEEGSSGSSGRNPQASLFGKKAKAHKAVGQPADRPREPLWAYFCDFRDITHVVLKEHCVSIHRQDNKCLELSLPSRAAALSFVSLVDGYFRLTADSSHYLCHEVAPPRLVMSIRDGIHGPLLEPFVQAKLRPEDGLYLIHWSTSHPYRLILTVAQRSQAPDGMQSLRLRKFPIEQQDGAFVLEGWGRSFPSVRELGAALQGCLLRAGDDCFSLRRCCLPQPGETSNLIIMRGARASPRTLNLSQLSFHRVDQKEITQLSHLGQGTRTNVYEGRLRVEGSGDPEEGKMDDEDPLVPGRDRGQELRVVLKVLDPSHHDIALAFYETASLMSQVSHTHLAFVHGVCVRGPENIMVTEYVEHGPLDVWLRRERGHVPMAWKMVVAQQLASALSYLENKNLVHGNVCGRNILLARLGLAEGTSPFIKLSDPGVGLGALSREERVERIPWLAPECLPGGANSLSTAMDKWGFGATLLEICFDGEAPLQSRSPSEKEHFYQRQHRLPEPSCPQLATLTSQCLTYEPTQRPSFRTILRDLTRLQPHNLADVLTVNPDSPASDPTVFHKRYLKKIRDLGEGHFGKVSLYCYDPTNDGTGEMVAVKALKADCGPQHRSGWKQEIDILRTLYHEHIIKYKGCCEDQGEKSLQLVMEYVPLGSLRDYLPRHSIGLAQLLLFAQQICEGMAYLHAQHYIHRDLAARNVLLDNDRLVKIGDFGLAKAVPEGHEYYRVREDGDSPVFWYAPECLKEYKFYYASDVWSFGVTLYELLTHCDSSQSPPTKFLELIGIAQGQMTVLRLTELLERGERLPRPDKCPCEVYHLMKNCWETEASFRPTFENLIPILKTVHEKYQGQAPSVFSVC

Row | Target | percent of DMSO control binding
1 | CAMK1B (UniProt Q6P2M8) | 66%
2 | LKB1 (UniProt Q15831) | 40%
3 | RAF1 (UniProt P04049) | 85%
4 | BMPR2 (UniProt Q13873) | 68%
5 | FGFR3(G697C) (UniProt P22607) | 78%
6 | PAK7 (UniProt Q9P286) | 100%
7 | NEK5 (UniProt Q6P3R8) | 94%
8 | LYN (UniProt P07948) | 100%
9 | TAOK3 (UniProt Q9H2K8) | 60%
10 | DDR1 (UniProt Q08345) | 100%
11 | SYK (UniProt P43405) | 100%
12 | IKK-epsilon (UniProt Q14164) | 57%
13 | PFTK1 (UniProt O94921) | 100%
14 | OSR1 (UniProt O95747) | 91%
15 | GCN2(Kin.Dom.2,S808G) | 61%
16 | VRK2 (UniProt Q86Y07) | 63%
17 | CDK4-cyclinD3 (UniProt P11802) | 90%
18 | EGFR(T790M) (UniProt P00533) | 100%
19 | TYK2(JH1domain-catalytic) (UniProt P29597) | 8.8%

Row | Target | percent of DMSO control binding
20 | ALK(L1196M) (UniProt Q9UM73) | 67%
21 | HIPK2 (UniProt Q9H2X6) | 79%
22 | p38-alpha (UniProt Q16539) | 78%
23 | STK36 (UniProt Q9NRP7) | 100%
24 | PRKCQ (UniProt Q04759) | 100%
25 | TNNI3K (UniProt Q59H18) | 97%
26 | MET(Y1235D) (UniProt P08581) | 100%
27 | LRRK2(G2019S) (UniProt Q5S007) | 76%
28 | MUSK (UniProt O15146) | 96%
29 | SgK110 (UniProt P0C264) | 100%
30 | CDC2L5 (UniProt Q14004) | 78%
31 | MLK1 (UniProt P80192) | 96%
32 | RPS6KA4(Kin.Dom.2-C-terminal) (UniProt O75676) | 39%
33 | PKNB(M.tuberculosis) | 61%
34 | DCAMKL2 (UniProt Q8N568) | 97%
35 | EPHA1 (UniProt P21709) | 60%
36 | DYRK1B (UniProt Q9Y463) | 97%
37 | PIK3CD (UniProt O00329) | 75%
